# The sample as a whole holds a higher share of hits than the screen did.
# Pf apPOL block: Pf-apPOL DNA polymerase inhibition | hit rate 0.25% among 210,000 | Recombinant Pf-apPOL, molecular beacon fluorescence, 1.5 h | AID 1794808 | inhibition, % at 10 µM
# mHTT CaM bind: inhibitors of human mutant huntingtin-calmodulin interaction | P42858 | AlphaScreen His-mHTT/GST-CaM binding, luminescence | inhibition, % at 15 µM | hit rate 3.6% among 190,000 | AID 1671202;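 also: 0% = both proteins with DMSO and 100% = one protein alone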
# Numbers without * were called inactive; i = inactive; nt = not tested or not shown; ! = not confirmed by another sample. Rule as the data show it: active = inhibition above about 50%; inactive = the rest.
SMILES,Pf apPOL block,mHTT CaM bind
COC(=O)CCC(=NNS(=O)(=O)c1ccc(C)cc1)c1ccn(S(=O)(=O)c2ccccc2)c1,20,nt
CCN(CC)c1ccc(Nc2nc(-c3ccc(OC)cc3)cs2)cc1,-2,80*
N=c1c(C(=O)NCc2ccco2)cc2c(=O)n3ccccc3nc2n1Cc1cccnc1,-3,14
Cc1ccc2[nH]c(C(=O)NC3CC3)c(N3CCCC3=O)c2c1,-3,18
NC(=S)N/N=C/c1c2ccccc2cc2ccccc12,nt,i
COc1ccc(C(CC(=O)N2CCCC2)c2c(OC)cc(OC)c3ccc(=O)oc23)cc1 (stereo unspecified),-1,44
O=[N+]([O-])c1ccc(CNc2ccc(F)c(F)c2)cc1,-3,8
O=C(Nc1ccc(F)cc1F)N1CCC2(CC1)Nc1cc(F)ccc1-n1cccc12,1,50
CC12CCCCC1c1ccccc1/C(=C/C(N)=O)N2 (stereo unspecified),3,22
COc1ccc(C2C=C(c3ccc(Br)s3)Nc3ncnn32)cc1OC (stereo unspecified),-6,57*
Cc1ccc(Cl)cc1N1CCN(C(=O)C2(S(=O)(=O)c3ccc(Cl)cc3)CC2)CC1,1,92*
COc1ccc(N2C(=O)c3ccccc3C2C(=O)NC2CCCC2)cc1 (stereo unspecified),-15,23
Cc1nn(C(=O)c2ccc(F)cc2)c(C)c1Sc1ccccc1,11,-115
O=C(Nc1ccccn1)c1cn(-c2ccc(Cl)cc2)c(=O)c2ccccc12,-2,-13
CCOc1cc(C2Nc3ccccc3NC3=C2C(=O)CC(c2cccs2)C3)ccc1OC (stereo unspecified),14,12
c1ccc2nc(-c3nc4ccccc4[nH]3)ccc2c1,9,3
O=C(NCc1ccc(F)cc1)N1CCCN(c2nc3cccnc3s2)CC1,0,3
C=CCNC(=O)/C(=C\c1ccc([N+](=O)[O-])cc1)NC(=O)c1ccco1,-4,1
O=C(CC1CCCC1)N1CCC(CCOc2cccc(F)c2)CC1,3,-23
COc1cccc(CNc2cccc(F)c2)c1,-14,-34
O=C(NC1CC1)c1cc(C(=O)NC2CC2)cc(C(=O)NC2CC2)c1,4,-4
O=C(O)CC1SC(c2ccc3c(c2)OCO3)=NC1=O (stereo unspecified),52*,nt
Cc1ccnc(Nc2nc(-c3ccccn3)cs2)c1,-1,100*
Cc1[nH]c2ccccc2c1-c1csc(-c2ccncc2)n1,0,70*!
CC1(C)OCC2(CO1)CN(C(=O)c1cccc3ccccc13)C2,-4,-3
SMILES,Pf apPOL block,mHTT CaM bind
COc1cc([N+](=O)[O-])cc2[nH]c(-c3ccccc3)cc12,-3,-2
Cc1cc(C)c(CNC(=O)c2cn3ccccc3n2)c(C)c1,0,1
CCCn1cnnc1C1CCN(C(=O)Cc2c[nH]c3ccccc23)CC1,2,13
O=S(=O)(c1cc(Cl)ccc1Cl)N1CCc2nc[nH]c2C1,1,-4
COc1ccc(C2SCCN2C(=O)c2ccccc2C(=O)O)cc1Br (stereo unspecified),0,5
CC1CCN(c2ccc(-c3noc(C(=O)NC4CC4)n3)cc2)CC1,2,-1
COCCN(Cc1ccncc1)S(=O)(=O)c1cc(C)c(Cl)cc1Cl,-7,-7
O=C(c1ccc(Cl)c(Cl)c1)N1CCC(=O)N([C@H](COCc2ccccc2)Cc2ccccc2)CC1,-4,100*
COc1ccc(C(=O)Nc2cc(F)c3[nH]c(=O)ccc3c2)cc1,-2,-12
Cc1ccc(-n2cc(C3CCN(C(=O)c4ccc(N(C)C)cc4)CC3)cn2)cc1,-5,63*
Cc1nc(NCCNS(C)(=O)=O)cc(N2CCOCC2)n1,3,-4
O=C(C1CCCN(c2nccc3sccc23)C1)N1CCN(c2ccccc2F)CC1 (stereo unspecified),-4,90*
O=C(O)CN1C(=O)C(=Cc2ccc(-c3cccc4c3C(=O)c3ccccc3C4=O)o2)SC1=S,95*,39
O=C1NC(=Nc2ccccc2)S/C1=C/c1cc(I)ccc1O,-6,52*
COc1ccc(C2CCN(C(=O)c3ccc4nsnc4c3)C2)cc1 (stereo unspecified),-30,-9
CNC(=O)C1CN(C(=O)CCc2ccccc2)CC12CCCC2 (stereo unspecified),4,2
Cc1cc([N+](=O)[O-])ccc1NC(NC(=O)c1cccs1)C(=O)c1ccccc1 (stereo unspecified),3,0
O=C(c1ccccn1)N1CCCC2(C1)Nc1ccccc1NC2=NCc1ccccc1 (stereo unspecified),-9,45
COc1ccc(C2Nc3c(Cl)cccc3C3C=CCC32)cc1[N+](=O)[O-] (stereo unspecified),-4,52*
Cc1c(C(=O)Nc2ccc(Cl)c(Cl)c2)sc2ncn(Cc3ccccc3F)c(=O)c12,-11,-5
CN(C)c1ccc2c(c1)OC(N)=C(C#N)C2c1cc(Br)cs1 (stereo unspecified),-5,53*
Cc1cccc(-c2cc3n(n2)CCCN(C(=O)c2ccncc2)C3)c1,-2,11
O=C1NC(=Nc2ccccc2)S/C1=C\c1ccc(-c2ccccc2[N+](=O)[O-])o1,-12,44
O=c1[nH]c2cc(Cl)c(Cl)cc2nc1CN1CCN(c2ccccc2)CC1,6,52*
COc1ccc(C)cc1NC(=O)NCCC1CCN(S(=O)(=O)c2ccccc2)CC1,-1,26
SMILES,Pf apPOL block,mHTT CaM bind
CCC1=NN(C(=O)c2ccc(I)cc2)C(O)(C(F)(F)F)C1 (stereo unspecified),3,15
COc1ccc(OCc2ccccc2F)c(/C=C2\C(=O)NN(c3ccccc3)C2=O)c1,-8,11
CCOc1ccccc1N(C)C(=O)c1cc(S(=O)(=O)N2CCCc3ccccc32)ccc1F,39,6
Cc1ccc(Cl)cc1N1CCN(C(=O)Cc2c(C(=O)O)[nH]c3ccc(Cl)cc23)CC1,0,98*
CC1CCCN(c2cc(NCCCC(=O)O)c3c4c(onc24)-c2ccccc2C3=O)C1 (stereo unspecified),0,77*
CC(Oc1ccccc1)C(=O)N1CCc2c(c(C(=O)NCc3ccccc3)nn2C)C1 (stereo unspecified),-7,55*
COc1cc(C)nc2ccc(NC(=O)Nc3ccc(Cl)cc3)cc12,3,25
Cc1cccnc1NC(=O)C(C)Oc1cccc(Cl)c1 (stereo unspecified),5,0
CCOc1ccc(/C=C(\C#N)c2nc3ccc(C)cc3[nH]2)cc1,0,19
CCOc1ccc(C2=C/C(=C\c3cccs3)C(=O)O2)cc1,52*,9
CCc1ccc(-c2nc3cc(NC(=O)COc4ccc(OC)cc4)ccc3o2)cc1,6,6
COc1ccccc1NC(=O)C1CCN(c2c(C#N)cnc3ccccc23)CC1,2,0
COc1cccc(C(=O)NCc2[nH]nc3ccccc23)c1,-4,52*
CC(C)n1nccc1-c1nnc(NC(=O)C(C)(C)Oc2ccc(Cl)cc2)o1,-227,66*
Cc1cc(O)c2c(c1)OC(=Cc1cn(C)c3ccccc13)C2=O,-2,72*
CC(=O)Nc1ccc(NC2=C(N3CCCCC3)C(=O)c3ccccc3C2=O)cc1,-1,12
NNc1ncnc2sc3c(c12)CCN(Cc1ccccc1)C3,0,90*
